Results: PubChem BioAssay (Tox21)
Results filed as inconclusive are left out. Active and inactive are the calls of the source. Unless noted, calls come from the whole dose curve; as a rule, active = well fitted curve in the direction sought with a large enough effect in the repeat runs; inconclusive = weak or mixed curves; inactive = no such curve, though single readings can be large; an effect the other way counts as inactive or inconclusive.

What was measured:
[1] = A CellTox Green Cytotoxicity Assay to monitor cytotoxicity in HEK293 cells - 32 hour (AID 1224881); note: nearly all actives have a fitted effect of over 40% in size
In short: (§1)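 Fluorescence intensity, read at 0, 8, 16, 24, 32 and 40 h of compound treatment, reflected dye binding to DNA of dead HEK293 cells; compounds (23 nL, DMSO) were added 5 h after plating cells with reagent.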

[2] = A CellTox Green Cytotoxicity Assay to monitor cytotoxicity in HepG2 cells - 0 hour (AID 1224882); note: nearly all actives have a fitted effect of over 35% in size
In short: (§2)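 Using 1536-well format, dye-containing HepG2 suspension was seeded, allowed 5 h at 37 C/5% CO2, dosed by pintool with compounds, positive and negative controls, and imaged for fluorescence across 40 h.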

[3] = A CellTox Green Cytotoxicity Assay to monitor cytotoxicity in HepG2 cells - 32 hour (AID 1224883); note: nearly all actives have a fitted effect of over 50% in size
In short: as §2

[4] = A CellTox Green Cytotoxicity Assay to monitor cytotoxicity in HEK293 cells - 8 hour (AID 1224884); note: nearly all actives have a fitted effect of over 35% in size
In short: as §1

[5] = qHTS RealTime-Glo MT Cell Viability Assay in HepG2 cells - 16 hour (AID 1224885); note: nearly all actives have a fitted effect of over 50% in size
In short: (§3)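 Real-time, nonlytic viability: 600 HepG2 cells/well mixed with NanoLuc enzyme plus prosubstrate; 5 h settle, compound (DMSO) added by pintool; luminescence monitored over 40 h at 37 C.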

[6] = qHTS RealTime-Glo MT Cell Viability Assay in HEK293 cells - 24 hour (AID 1224886); note: top concentration of the series differs between compounds; nearly all actives have a fitted effect of over 50% in size
In short: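 Cells + reagent dispensed (600 cells/well, HEK293) → 5 h at 37 C/5% CO2 → 23 nL compound in DMSO pinned → 40 h at 37 C → luminescence read at 0, 8, 16, 24, 32, 40 h.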

[7] = qHTS RealTime-Glo MT Cell Viability Assay in HEK293 cells - 8 hour (AID 1224887); note: top concentration of the series differs between compounds; nearly all actives have a fitted effect of over 50% in size
In short: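 Viable HEK293 cells reduce a cell-permeant prosubstrate; the product diffuses out and is consumed by NanoLuc in the medium to give light. Compounds went in after a 5 h incubation and plates were read over the treatment course.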

[8] = A CellTox Green Cytotoxicity Assay to monitor cytotoxicity in HEK293 cells - 16 hour (AID 1224888); note: nearly all actives have a fitted effect of over 35% in size
In short: as §1

[9] = qHTS RealTime-Glo MT Cell Viability Assay in HepG2 cells - 0 hour (AID 1224889); note: nearly all actives have a fitted effect of over 50% in size
In short: as §3

[10] = A CellTox Green Cytotoxicity Assay to monitor cytotoxicity in HepG2 cells - 8 hour (AID 1224890); note: nearly all actives have a fitted effect of over 45% in size
In short: as §2

[11] = qHTS assay to identify small molecule antagonists of the estrogen receptor alpha (ER-alpha) signaling pathway using the BG1 cell line in the presence of 0.1 nM 17-beta-estradiol - cell viability counter screen (AID 1259241); note: nearly all actives have a fitted effect of over 40% in size
In short: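 Cytotoxicity counter-screen: live-cell protease activity measured by fluorescence (30 min reagent step) in the same wells. Cells were VM7Luc4E2 with endogenous ER-alpha and ERE-driven luciferase, treated 22 hr at 37C alongside 0.1 nM 17beta-estradiol final.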

[12] = qHTS assay to identify small molecule antagonists of the androgen receptor (AR) signaling pathway using the MDA cell line in the presence of 0.5 nM R1881 - cell viability counter screen (AID 1259242); note: nearly all actives have a fitted effect of over 45% in size
In short: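 Viability of MDA-kb2 cells was multiplexed with the luciferase AR readout; after 16 hr with compounds and R1881 at 0.5 nM final, CellTiter-Fluor fluorescence was recorded.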

[13] = qHTS assay to identify small molecule HDAC inhibitors (AID 1259364);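 note: wild-type HCT-116 cells with endogenous class I/II HDAC activity; top concentration of the series differs between compounds; nearly all actives have a fitted effect of over 45% in size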
In short: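 Read-out: luminescence of HDAC-Glo I/II reagent, 30 min RT, reflecting class I/II deacetylase activity in whole HCT-116 cells pre-exposed 2 h to DMSO-dissolved compounds.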

[14] = qHTS assay to identify small molecule HDAC inhibitors - cell viability counter screen (AID 1259365)
In short: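 CellTiter-Glo luminescence (30 min, room temperature) reported viability after a 2 h compound exposure at 37 C. Cells: wild-type HCT-116, 1,500 per well, seeded the night before.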

[15] = qHTS assay to identify small molecule agonists of the sonic hedgehog signaling (Shh) pathway - cell viability counter screen (AID 1259366); note: nearly all actives have a fitted effect of over 50% in size
In short: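 Cytotoxicity counter screen: CellTiter-Fluor reagent added after 23 h compound exposure, then 1 h at 37C and fluorescence read. Cells were 3T3 Gli1-Luc, seeded 2,000 per well and dosed 4 h post-plating.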

[16] = qHTS assay to identify small molecule antagonists of the sonic hedgehog signaling (Shh) pathway - cell viability counter screen (AID 1259367); note: nearly all actives have a fitted effect of over 55% in size
In short: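 Seed 3T3 Gli1-Luc cells at 2,000 per well; incubate 4 hr; add compound in DMSO, then conditioned medium; incubate at 37C with 5% CO2; add CellTiter-Fluor after 23 hr; read fluorescence 1 hr later.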

[17] = qHTS assay to identify small molecule agonists of the sonic hedgehog signaling (Shh) pathway (AID 1259368; calls by dose curve;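 note: NIH/3T3-derived 3T3Gli1-Luc cells carrying a stable Gli1-driven firefly luciferase reporter; series mostly up to about 92 µM; nearly all actives have a fitted effect of over 15% in size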)
In short: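 A Gli1 transcriptional response element controlled firefly luciferase in 3T3Gli1-Luc cells. Compounds and a positive control were added 4 hr after plating, and cells were incubated a further 24 hr at 37 C before luminescence detection.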

Measured: Potency

CCCCCCCCP(=O)(O)O
inactive: all assays above

CCc1cnc(C2=NC(C)(C(C)C)C(=O)N2)c(C(=O)O)c1 (stereo not drawn)
inactive: all assays above

NC(=S)c1c(Cl)cccc1Cl
inactive: all assays above

c1ccc2c(c1)-c1cccc3cccc-2c13
not listed: [14]
inactive: all other assays above

C=CC(C)(CCC=C(C)C)OC(=O)c1ccccc1N (stereo not drawn)
inactive: all assays above

O=C(O)c1cc(Cl)ccc1Cl
inactive: all assays above

CC(Oc1cccc(Cl)c1)C(=O)O (stereo not drawn)
inactive: all assays above

CCOP(=S)(OCC)Oc1ccc(S(C)=O)cc1 (stereo not drawn)
not listed: [9] | [14]
inactive: all other assays above
